Measured values as given in PubChem BioAssay (EPA / NIEHS).
Records with an inconclusive call do not appear. Activity calls are given as the source filed them. How the source made its calls, unless noted: active means hit-call score of the fitted dose curve at least 0.9, where 1 is the maximum; inconclusive means response in the unintended direction; inactive means score below 0.9.

Legend:
[1] = biological target: PGR (gene 5241) (UniProt P06401); experiment: TOX21_PR_BLA_Followup_Antagonist_ratio: Tox21 HEK293 Progesterone Receptor (PR) Antagonism Beta-lactamase Follow-Up Assay, Ratio (AID 2283934)
Sequence of PGR (gene 5241) (P06401 whole entry, looked up): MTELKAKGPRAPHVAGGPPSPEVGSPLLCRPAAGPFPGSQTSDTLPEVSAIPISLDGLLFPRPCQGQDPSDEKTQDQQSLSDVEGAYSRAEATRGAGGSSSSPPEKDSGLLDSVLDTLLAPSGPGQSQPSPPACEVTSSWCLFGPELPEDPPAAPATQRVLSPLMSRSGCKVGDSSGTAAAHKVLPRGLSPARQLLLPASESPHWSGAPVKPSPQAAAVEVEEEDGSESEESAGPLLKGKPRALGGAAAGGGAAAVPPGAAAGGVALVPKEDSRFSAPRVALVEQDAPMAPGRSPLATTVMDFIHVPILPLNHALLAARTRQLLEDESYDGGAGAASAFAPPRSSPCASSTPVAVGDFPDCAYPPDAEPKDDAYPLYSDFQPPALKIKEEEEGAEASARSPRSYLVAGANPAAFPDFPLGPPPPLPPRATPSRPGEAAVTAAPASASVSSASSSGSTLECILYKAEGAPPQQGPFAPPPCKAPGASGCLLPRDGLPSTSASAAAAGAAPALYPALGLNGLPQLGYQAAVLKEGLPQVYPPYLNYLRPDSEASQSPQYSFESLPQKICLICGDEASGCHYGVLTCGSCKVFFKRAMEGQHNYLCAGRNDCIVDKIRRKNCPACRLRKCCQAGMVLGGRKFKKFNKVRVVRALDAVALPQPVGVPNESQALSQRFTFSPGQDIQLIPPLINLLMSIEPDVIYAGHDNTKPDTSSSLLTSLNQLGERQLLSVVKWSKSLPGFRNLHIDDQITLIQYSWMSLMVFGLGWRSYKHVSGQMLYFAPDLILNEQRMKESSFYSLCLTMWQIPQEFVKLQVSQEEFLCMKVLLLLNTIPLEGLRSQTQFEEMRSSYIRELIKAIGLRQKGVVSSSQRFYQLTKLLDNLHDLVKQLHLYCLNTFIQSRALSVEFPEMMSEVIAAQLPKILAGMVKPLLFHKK
Method in brief: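 Readout is the blue/green (ch2/ch1) substrate cleavage ratio after 2 hours at room temperature, following 16 hr co-treatment of PR-bla HEK293T cells with compound and 1nM promegestone. Multiplexed CellTiter-Glo viability flags cytotoxicity; DMSO baseline.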

[2] = TOX21_PR_BLA_Followup_Agonist_viability: Viability Assessment in the Tox21 HEK293 Progesterone Receptor (PR) Agonism Beta-lactamase Follow-Up Assay (AID 2283935);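 further: signal loss means lower viability so actives are cytotoxic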
Method in brief: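 Run multiplexed with the beta-lactamase FRET read, this endpoint measures ATP by CellTiter-Glo luminescence (30 min, room temperature). PR-UAS-bla HEK293T cells received compound 6 hr after plating and were then incubated 16 hr at 37C in 2% stripped serum.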

[3] = TOX21_PR_BLA_Followup_Antagonist_viability: Viability Assessment in the Tox21 HEK293 Progesterone Receptor (PR) Antagonism Beta-lactamase Follow-Up Assay (AID 2283936);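 further: cells exposed to compound with R5020 agonist for 16 h; hits lower the luminescence signal meaning cytotoxicity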
Description: TOX21_PR_BLA_Followup is a secondary assay for specificity for the TOX21_PR_BLA_Agonist assay. To differentiate true PR agonists from cytotoxic substances, this follow up assay is multiplexed with a cell viability assay. The compounds were also tested for auto fluorescence that may interfere with the biological target readout resulting in potential false positives and/or negatives. To identify the compounds that stimulate PR signaling, a PR-UAS-bla GripTite cell line i.e. PR-UAS-bla HEK293T (Invitrogen, Carlsbad, CA, USA) containing a beta-lactamase reporter gene under the control of an UAS response element was used to screen Tox21 10K compound library. The cytotoxicity of the Tox21 compound library against the PR-bla cell line was tested in parallel by measuring the cell viability using CellTiter-Glo assay in the same wells. TOX21_PR_BLA_Followup_Antagonist_viability is a component of the TOX21_PR_BLA_Followup_Antagonist assay. This component measures cell viability using the CellTiter-Glo Luciferase-coupled ATP quantitation.TOX21_PR_BLA_Followup_Antagonist_viability used a type of viability reporter where loss-of-signal activity can be used to understand changes in the cell viability. Furthermore, this assay endpoint can be referred to as a secondary readout, because this assay has produced multiple assay endpoints where this one serves a viability function. To generalize the intended target to other relatable targets, this assay endpoint is annotated to the cell cycle intended target family, where the subfamily is cytotoxicity.
Assay Protocol: PR-UAS-bla HEK293T cells were dispensed at 3,000 cells/4 uL of assay medium containing 2% charcoal stripped FBS per well into black wall/clear-bottom 1536-well plates using a Multidrop Combi (ThermoFisher Scientific, Waltham, MA) dispenser. After the assay plates were incubated at a 37C and 5% CO2 for 4 hr, 23 nL of compounds dissolved in DMSO, positive controls or DMSO only was transferred to the assay plate by a Pintool station (Kalypsys, San Diego, CA), followed by addition of 1 uL of R5020 in assay medium using a Flying Reagent Dispenser (FRD, Aurora Discovery, San Diego, CA). The plates were incubated at 37C and 5% CO2 for 16 hr. Then 1 uL of LiveBLAzer B/G FRET substrate was added using a Flying Reagent Dispenser, the plates were incubated at room temperature for 2 hours, and fluorescence intensity was measured by an Envision plate reader (PerkinElmer, Shelton, CT). For cell viability readout that measures cytotoxicity, 4 uL/well of CellTiter-Glo reagent was added into the assay plates using a FRD. After 30 min incubation at room temperature, the luminescence intensity in the plates was measured using a ViewLux (PerkinElmer) plate reader.

[4] = biological target: PGR (gene 5241) (UniProt P06401); experiment: TOX21_PR_LUC_Followup_Antagonist: Tox21 HEK293 Progesterone Receptor (PR) Antagonism Luciferase Follow-Up Assay (AID 2283938);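 further: curve fitted upward as signal gain over DMSO baseline despite antagonist label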
Source text: TOX21_PR_LUC_Followup is a secondary assay for specificity for the TOX21_PR_BLA_Agonist assay. To differentiate true PR agonists from cytotoxic substances, this follow up assay is multiplexed with a cell viability assay.TOX21_PR_LUC_Followup_Antagonist is one of one assay component(s) measured or calculated from the TOX21_PR_LUC_Followup assay. It is designed to make measurements of luciferase induction, a form of inducible reporter, as detected with bioluminescence signals by CellTiter-Glo Luciferase-coupled ATP quantitation technologyData from the assay component TOX21_PR_LUC_Followup_Antagonist was analyzed into 1 assay endpoint. This assay endpoint, TOX21_PR_LUC_Followup_Antagonist, was analyzed in the positive analysis fitting direction relative to DMSO as the negative control and baseline of activity. Using a type of inducible reporter, gain-of-signal activity can be used to understand changes in the reporter gene as they relate to the gene NR3C3. Furthermore, this assay endpoint can be referred to as a primary readout, because the performed assay has only produced 1 assay endpoint. To generalize the intended target to other relatable targets, this assay endpoint is annotated to the nuclear receptor target family, where the subfamily is steroidal.
Quality Control Precautions: Maintain cells below 85-90% confluence in culture medium. For assay purpose, the cells should be cultured in assay medium with 10% charcoal stripped FBS for 5 days with alternate day medium changed to fresh medium. Especially while in assay culture, the cells should not reach more than 85% confluence as they would become harder to detach if they reach over confluence.Assay Protocol: HEK293-PR-A-luc cells were dispensed at 3,000 cells/5 uL/well of culture medium into white wall/solid-bottom 1536-well plates using a Multidrop Combi (ThermoFisher Scientific, Waltham, MA) dispenser. After the assay plates were incubated at 37C and […] for 5 h, 23 nL of compounds dissolved in DMSO, positive controls or DMSO only was transferred to the assay plate by a Pintool station (Kalypsys, San Diego, CA). The plates were incubated at 37C and […] for 16 h. Then 4 uL of ONE-Glo reagent (Promega, Madison, WI) was added to each plate using a BioRAPTR Flying Reagent Dispenser (FRD) workstation (Beckman Coulter, Indianapolis, IN, USA) and luminescence was quantified on a ViewLux (PerkinElmer, Shelton, CT) plate reader after 30 min incubation at room temperature.

[5] = TOX21_PR_LUC_Followup_Agonist_viability: Viability Assessment in the Tox21 HEK293 Progesterone Receptor (PR) Agonism Luciferase Follow-Up Assay (AID 2283941);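 further: loss of signal means cytotoxicity so actives lower viability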
Method in brief: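 Cytotoxicity counter-readout in the PR-A luciferase reporter line HEK293, with 16 h compound exposure at 37C after cells were cultured in charcoal-stripped serum. Cellular ATP quantified by CellTiter-Glo luminescence.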

[6] = biological target: Thyroid hormone receptor alpha (Rattus norvegicus) + Thyroid hormone receptor beta (Rattus norvegicus) (UniProt P18113+P63059); experiment: TOX21_TR_LUC_GH3_Agonist_Followup: Tox21 GH3 Thyroid Hormone Receptor Agonism Luciferase Follow-Up Assay (AID 2283939)
Sequence of Thyroid hormone receptor alpha (Rattus norvegicus) + Thyroid hormone receptor beta (Rattus norvegicus) (P63059 whole entry, looked up): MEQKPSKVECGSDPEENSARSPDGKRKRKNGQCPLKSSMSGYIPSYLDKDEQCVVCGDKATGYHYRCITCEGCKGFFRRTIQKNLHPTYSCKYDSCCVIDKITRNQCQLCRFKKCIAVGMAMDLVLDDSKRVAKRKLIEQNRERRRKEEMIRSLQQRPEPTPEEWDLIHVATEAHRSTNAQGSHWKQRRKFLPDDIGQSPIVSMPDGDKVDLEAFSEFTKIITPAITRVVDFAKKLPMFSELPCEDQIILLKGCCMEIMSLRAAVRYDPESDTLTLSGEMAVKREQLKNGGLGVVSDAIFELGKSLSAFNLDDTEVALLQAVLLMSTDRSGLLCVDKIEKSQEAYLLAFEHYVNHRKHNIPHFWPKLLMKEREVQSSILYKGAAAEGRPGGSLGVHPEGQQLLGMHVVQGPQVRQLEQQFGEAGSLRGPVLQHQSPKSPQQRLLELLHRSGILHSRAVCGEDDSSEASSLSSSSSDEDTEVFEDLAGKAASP
Sequence of Thyroid hormone receptor alpha (Rattus norvegicus) + Thyroid hormone receptor beta (Rattus norvegicus) (P18113 whole entry, looked up): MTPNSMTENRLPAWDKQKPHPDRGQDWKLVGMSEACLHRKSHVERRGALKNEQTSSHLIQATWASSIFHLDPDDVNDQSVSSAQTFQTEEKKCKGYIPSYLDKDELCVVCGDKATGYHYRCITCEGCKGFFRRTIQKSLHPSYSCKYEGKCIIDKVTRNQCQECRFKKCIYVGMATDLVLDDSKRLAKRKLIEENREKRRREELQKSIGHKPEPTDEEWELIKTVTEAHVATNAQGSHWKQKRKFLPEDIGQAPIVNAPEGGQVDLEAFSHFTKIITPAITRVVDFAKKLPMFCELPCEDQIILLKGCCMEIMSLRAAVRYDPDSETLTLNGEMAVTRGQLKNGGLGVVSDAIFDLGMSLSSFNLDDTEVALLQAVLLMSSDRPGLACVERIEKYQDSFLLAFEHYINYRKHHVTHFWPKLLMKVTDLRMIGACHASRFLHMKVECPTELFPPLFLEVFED
Method in brief: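 Agonist-mode confirmatory run: 15 concentrations (5 nM to 92 uM final) on GH3 rat pituitary cells, 24 h at 37C/5% CO2, T3 as positive control. Luminescence read with ONE-Glo after 30 min.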

[7] = biological target: THRA (gene 7067) (UniProt P10827); experiment: TOX21_TRA_COA_Agonist_Followup_ratio: Tox21 Thyroid Hormone Receptor alpha Agonism through Coactivator Recruitment Follow-Up Assay, Ratio (AID 2283948; active means hit-call score of the fitted dose curve at least 0.9, where 1 is the maximum; inactive means score below 0.9)
Sequence of THRA (gene 7067) (P10827 whole entry, looked up, the tested form may be a part): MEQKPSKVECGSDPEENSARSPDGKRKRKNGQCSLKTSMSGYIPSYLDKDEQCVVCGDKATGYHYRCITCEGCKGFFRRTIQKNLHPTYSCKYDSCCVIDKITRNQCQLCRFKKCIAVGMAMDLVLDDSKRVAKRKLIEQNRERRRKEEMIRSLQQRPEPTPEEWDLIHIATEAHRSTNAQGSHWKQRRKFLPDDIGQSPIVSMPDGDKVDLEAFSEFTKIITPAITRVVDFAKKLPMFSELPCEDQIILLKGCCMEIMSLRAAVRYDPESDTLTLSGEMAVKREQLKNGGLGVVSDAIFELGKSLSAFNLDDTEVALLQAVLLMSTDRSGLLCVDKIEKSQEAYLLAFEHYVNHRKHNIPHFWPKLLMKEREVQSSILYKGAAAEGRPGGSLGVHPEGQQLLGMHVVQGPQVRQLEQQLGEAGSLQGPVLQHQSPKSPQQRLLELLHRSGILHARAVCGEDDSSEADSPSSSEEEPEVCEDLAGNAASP
Method in brief: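 GST-TRa LBD 2.5 nM + 0.10% BSA + cpd; add fluorescein-SRC-2 200 nM, Tb-anti-GST 2 nM. TR-FRET ex 340, em 520/495 ratio. Norm: DMSO 0%, T3 100%; gain-of-signal fit.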

[8] = biological target: PGR (gene 5241) (UniProt P06401); experiment: TOX21_PR_LUC_Followup_Agonist: Tox21 HEK293 Progesterone Receptor (PR) Agonism Luciferase Follow-Up Assay (AID 2283937; active means hit-call score of the fitted dose curve at least 0.9, where 1 is the maximum; inactive means score below 0.9)
Method in brief: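 Agonism scored as luciferase induction over DMSO, read by ONE-Glo after 30 min at RT. Compounds were incubated 16 h at 37C on HEK293-PR-A-luc cells (3,000/well, pre-plated 5 h) previously grown 5 days in charcoal-stripped serum.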

[9] = biological target: THRB (gene 7068) (UniProt P10828); experiment: TOX21_TRB_BLA_Agonist_Followup_ratio: Tox21 Thyroid Hormone Receptor beta Agonism Beta-lactamase (BLA) Follow-Up Assay, Ratio (AID 2283954)
Sequence of THRB (gene 7068) (P10828 whole entry, looked up, the tested form may be a part): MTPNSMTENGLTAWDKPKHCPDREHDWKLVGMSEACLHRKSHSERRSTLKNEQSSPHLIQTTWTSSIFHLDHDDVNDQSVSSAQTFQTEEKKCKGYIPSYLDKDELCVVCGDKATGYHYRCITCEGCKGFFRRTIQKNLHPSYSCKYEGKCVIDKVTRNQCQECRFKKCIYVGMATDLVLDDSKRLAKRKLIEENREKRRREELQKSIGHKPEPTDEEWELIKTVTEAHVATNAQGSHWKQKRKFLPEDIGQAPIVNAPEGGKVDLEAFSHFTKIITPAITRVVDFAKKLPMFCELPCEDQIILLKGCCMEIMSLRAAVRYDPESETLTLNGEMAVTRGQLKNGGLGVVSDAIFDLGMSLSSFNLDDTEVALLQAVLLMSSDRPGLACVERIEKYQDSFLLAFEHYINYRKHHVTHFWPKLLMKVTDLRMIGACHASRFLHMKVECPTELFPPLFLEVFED
Source text: The GeneBLAzer TRb-UAS-bla HEK293T assay kit for human TRb (ThermoFisherScientific Catalog No. K1684) was used as a secondary assay for specificity (TRb-bla). This assay contained the ligand-binding domain (LBD) of the human TRb fused to the DNA-binding domain of GAL4 stably integrated in the GeneBLAzer UAS-bla HEK293Tcell line. The reporter gene, b-lactamase, is under the transcriptional control of a UAS that binds the GAL4 DNA-binding domain. A cell viability assay was run in parallel for these cells as well using the CellTiter-Glo viability assay kit.TOX21_TRB_BLA_Agonist_Followup_ratio is an assay readout measuring reporter gene via receptor activity and designed using inducible reporter (beta lactamase induction) detected with GAL4 b-lactamase reporter gene. The signal is derived from the ratio of cleaved (ch2) to uncleaved (ch1) reporter gene substrate used as the measure of target activity.Data from the assay component TOX21_TRB_BLA_Agonist_Followup_ratio was analyzed into 1 assay endpoint. This assay endpoint, TOX21_TRB_BLA_Agonist_Followup_ratio, was analyzed in the positive analysis fitting direction relative to DMSO as the negative control and baseline of activity. […] Furthermore, this assay endpoint can be referred to as a primary readout, because this assay has produced multiple assay endpoints and this ratio serves a reporter gene function to understand target activity. […]

[10] = TOX21_TRB_BLA_Agonist_Followup_viability: Viability Assessment in the Tox21 Thyroid Hormone Receptor beta Agonism Beta-lactamase (BLA) Follow-Up Assay (AID 2283956)
Method in brief: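 Viability was read as CellTiter-Glo luminescence in the same wells as the TRb-bla agonist read-out. HEK293T GAL4-TRb LBD cells were treated for 18 h (37C, 5% CO2) at 11 concentrations in triplicate. Fits were bidirectional versus DMSO baseline.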

Compound: Nc1ccc(-c2ccc(N)c(Cl)c2)cc1Cl
- AC50 [1]: 5.01 µM (active)
- outcome [2]: inactive
- outcome [3]: inactive
- AC50 [4]: 6.09 µM (active)
- outcome [5]: inactive

Compound: NNC(=S)NN
- outcome [6]: inactive
- outcome [7]: inactive

Compound: C[C@]12CCC(=O)C[C@@H]1CC[C@@H]1[C@@H]2CC[C@]2(C)[C@@H](O)CC[C@@H]12
- outcome [1]: inactive
- outcome [2]: inactive
- outcome [3]: inactive
- outcome [5]: inactive

Compound: O=C1C2(Cl)C3(Cl)C4(Cl)C(Cl)(Cl)C5(Cl)C3(Cl)C1(Cl)C5(Cl)C24Cl (stereo not given)
- AC50 [1]: 63 µM (active)
- AC50 [2]: 66.2 µM (active)
- outcome [3]: inactive
- outcome [8]: inactive
- AC50 [4]: 33.8 µM (active)
- outcome [5]: inactive

Compound: CC(C)C1CCC(Cc2ccc(Cl)cc2)C1(O)Cn1cncn1 (stereo not given)
- AC50 [1]: 15.8 µM (active)
- AC50 [2]: 75.5 µM (active)
- outcome [3]: inactive
- AC50 [4]: 22 µM (active)
- outcome [5]: inactive

Compound: CC1(C)CCC(Cc2ccc(Cl)cc2)C1(O)Cn1cncn1 (stereo not given)
- AC50 [1]: 16.8 µM (active)
- outcome [2]: inactive
- outcome [3]: inactive
- AC50 [4]: 21.6 µM (active)
- outcome [5]: inactive

Compound: CC(C)(c1ccccc1)c1ccc(O)c(C(C)(C)c2ccccc2)c1
- outcome [7]: inactive
- outcome [9]: inactive
- outcome [10]: inactive
